sPLA2-III inh – Inhibits HGIII-sPLA2 liposome hydrolysis, primary screen. Q9NZ20. QFRET BODIPY PC-A2 liposome hydrolysis, fluorescence. AID 743126. 370,000 tested, 0.56% active. inhibition, % at 12.2 µM;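 active = inhibition above mean plus 3 SD of compounds lying within the high and low control bounds, cut at about 19% in these data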;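 note: 0% = median of test compound wells and 100% = no enzyme DMSO wells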
Target sequence (Q9NZ20 whole entry, looked up): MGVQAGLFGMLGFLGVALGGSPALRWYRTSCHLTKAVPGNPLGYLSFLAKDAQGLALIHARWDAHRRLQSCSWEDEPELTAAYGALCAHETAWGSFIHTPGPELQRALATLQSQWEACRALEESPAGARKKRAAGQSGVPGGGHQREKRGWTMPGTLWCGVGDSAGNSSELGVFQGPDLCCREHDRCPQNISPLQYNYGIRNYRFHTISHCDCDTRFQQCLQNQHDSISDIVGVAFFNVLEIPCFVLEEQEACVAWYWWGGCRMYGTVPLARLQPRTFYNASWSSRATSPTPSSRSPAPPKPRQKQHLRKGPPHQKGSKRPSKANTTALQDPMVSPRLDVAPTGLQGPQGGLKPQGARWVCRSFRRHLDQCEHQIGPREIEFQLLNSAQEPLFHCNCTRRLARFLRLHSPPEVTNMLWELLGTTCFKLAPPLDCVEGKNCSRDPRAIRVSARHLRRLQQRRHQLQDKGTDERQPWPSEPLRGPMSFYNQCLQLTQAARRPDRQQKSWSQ
MsrA act – activators of bovine methionine sulfoxide reductase A; purified bovine MsrA, absorbance read-out; activation, % at 10.6 µM; 360,000 tested, 0.3% active; AID 602163; in the data active = activation above about 7.5%;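 note: 0% = vehicle and 100% = reference activator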
PG9 Ab binder – small molecules binding HIV-1 gp120 antibody PG9 | TR-FRET gp120-PG9 antibody binding | inhibition, % at 6.7 µM | AID 624416 | 360,000 tested, 0.43% active; in the data active = inhibition above about 8.5%
rCAG RNA binder – binds r(CAG) RNA repeats. r(CAG) RNA repeat, TO-PRO-1 dye displacement fluorescence. 370,000 tested, 1.3% active. inhibition, % at 3 µM;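 active = inhibition above the plate cutoff, the mean of all test compounds on that plate plus 3 SD, cut at about 35% in these data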;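 note: 0% = DMSO alone and 100% = 100 µM mitoxantrone as full dye displacement; higher means more dye released from RNA so lower well fluorescence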
MsrA inhibitor – inhibits bovine methionine sulfoxide reductase A; purified bovine MsrA, absorbance read-out; 360,000 tested, 0.75% active; inhibition, % at 15.5 µM; in the data active = inhibition above about 4.5%;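 note: 0% = vehicle wells with enzyme and 100% = reference inhibitor wells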
sPLA2 confirm – human GIII-sPLA2 inhibition, confirmation | shares compounds with sPLA2-III inh | recombinant hGIII-sPLA2, BODIPY PC-A2 QFRET fluorescence | inhibition, % at 12.2 µM | 2,000 tested, 34% active | AID 743280;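 active = mean inhibition across triplicates above the hit cutoff set in the earlier primary screen, cut at about 19% in these data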;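 note: 0% = enzyme with DMSO and 100% = DMSO wells lacking enzyme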
BODIPY interf – counter-screen for HGIII-sPLA2 inhibitors: 535nm fluorescence interference; inhibition, % at 12.2 µM; shares compounds with sPLA2-III inh; AID 743282; 2,000 tested, 8.5% active; BODIPY FL product fluorescence interference, QFRET;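 active = average inhibition above the solvent-only control mean plus 3 SD, cut at about 6% in these data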;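 note: 0% = DMSO with substrate plus product and 100% = DMSO with substrate alone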
535nm interf DR – interferes with 535nm fluorescence in dose response counter-screen; 240 tested, under 10 active; AID 743455; BODIPY FL product fluorescence interference, cell-free; IC50, µM; shares compounds with sPLA2-III inh;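 active = IC50 at or below 10 µM; inactive = IC50 above 10 µM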
Starred values were filed as active, the others as inactive; . = not tested or not shown. The list is not random: actives were taken first. Their share in the collection is about 3.2%.

SMILES	sPLA2-III inh	MsrA act	PG9 Ab binder	rCAG RNA binder	MsrA inhibitor	sPLA2 confirm	BODIPY interf	others
CC(=O)Nc1sc2c(c1-c1nc3ccccc3s1)CCCNC2	15	.	.	.	.	.	.
COC(=O)C[C@H]1CC[C@@H]2[C@@H](COc3ccc(NC(=O)Nc4cccc(C)c4)cc3C(=O)N2C)O1	-10	.	.	7	.	.	.
O=C(CSc1nnc(NCc2ccccc2)s1)N1CCOCC1	27*	-10	0	-2	0	-2	-5
CCOC(=O)C1CCCN(C(=O)c2cc3ncc(Br)cn3n2)C1 (stereo not given)	21*	-5	0	0	0	0	-9
CC(COc1cccc(C#N)c1)CN1CCC(C(O)(c2ccccc2)c2ccccc2)CC1 (stereo not given)	-10	.	.	0	.	.	.
CCC1CCCCN1C(=S)NC(=O)c1cc(S(=O)(=O)N2CCOCC2)ccc1C (stereo not given)	20*	-2	2	1	1	11	-1
Nc1ccc2c3c(ccc([N+](=O)[O-])c13)CC2	23*	-4	-13	4	1	34*	6.6*
O=C(CCNC(=O)c1ccccc1Cl)Nc1cc(C(F)(F)F)ccc1Cl	21*	-5	0	-5	1	2	-11
COc1ccccc1N1CCN(C(=O)c2ccc3c(c2)nc(C)n3-c2cc(OC)c(OC)c(OC)c2)CC1	-5	.	.	1	.	.	.
Cc1cnc(C)c(Nc2nc(C(N)Cc3ccc(Cl)cc3)cs2)n1 (stereo not given)	25*	-1	0	14	-1	2	-16
O=C(NCc1ccccc1)C1Nc2ccc(OC(F)(F)F)cc2C2C=CCC12 (stereo not given)	11	-2	-2	34	0	.	.
NC(=O)c1sc2nc3c(c(-c4ccco4)c2c1N)CCCC3	20*	-2	0	6	1	-1	-11
CN(C)c1ccc(N=Nc2ccc(S(N)(=O)=O)cc2)cc1	8	0	-1	15	1	.	.
Cc1ccc(S(=O)(=O)c2nc(-c3ccccc3)oc2N2CCC(C(N)=O)CC2)cc1	0	5	-2	-2	0	.	.
COc1cc(Cn2cc([C@]34C[C@H]5C(=O)N(C)CC(=O)N5[C@H]3N(S(=O)(=O)c3ccccc3)c3ccccc34)c3ccccc32)cc(OC)c1	-2	.	.	.	.	.	.
Oc1c(Br)cc(Br)cc1/C=N/Nc1ccc(Cl)nn1	5	-3	0	1	-1	.	.
Cc1ccc(-c2nnc(SCC(=O)Nc3ccc4c(c3)OCCO4)n2-c2ccc(Cl)cc2)cc1	2	.	.	8	.	.	.
CC(C)CNC(=O)CN(C)S(=O)(=O)c1ccc(F)cc1	22*	-7	0	-5	0	0	-11
Cc1ccc(NC(=O)OCCCN2C(=O)CCC23CCC(C)CC3)cc1 (stereo not given)	7	.	.	-1	.	.	.
O=C(NNC(=S)Nc1ccc(F)cc1)C1CC1c1ccc(Cl)cc1 (stereo not given)	20*	-9	-1	12	0	35*	0	535nm interf DR=>122
Cc1ccc(-c2cc(C(=O)NN=Cc3c(O)ccc4ccccc34)[nH]n2)cc1C	26*	.	.	-74	.	-17	-10
NC(c1csc(Nc2ncccn2)n1)C1CCCCC1 (stereo not given)	23*	-4	-2	12	2	3	-13
CN[C@H]1C[C@H]2c3[nH]c4c(-c5ccc6c(c5)OCO6)cccc4c3CCN2C[C@H]1[C@H](C)O	0	.	.	13	.	.	.
NNC(=O)/C(=N/Nc1ccccc1)S(=O)(=O)c1ccc(Cl)cc1	35*	-1	-1	30	1	47*	2	535nm interf DR=>122
CCCCOCCCNC(=O)C[C@H]1C[C@@]2(C(=O)OCC)CCCC3=C2N(CCC3)C1=O	2	.	.	-2	.	.	.
O=C(Cc1ccccc1)NNC(=S)NC(=O)c1cccs1	21*	3	-2	0	2	35*	-5	535nm interf DR=>122
Cn1c(NC(=S)Nc2ccccc2)nc2ccccc21	39*	-7	2	6	3	35*	6.3*
CC1(C(=O)NS(=O)(=O)c2ccccc2Cl)CCN1C(=O)Cc1ccccc1 (stereo not given)	2	-1	-1	5	-1	.	.
Clc1ccc(-c2nnc(SCc3cccc4ccccc34)n2Cc2ccco2)cc1	-3	.	.	6	.	.	.
CC1CCN(CC(=O)Nc2cc(C(F)(F)F)ccc2Cl)CC1	21*	2	1	-2	0	7	-8

From PubChem BioAssay
